Laboratory results as given in PubChem BioAssay AID1578 (Sanford-Burnham Center for Chemical Genomics, 2009).
The whole screen tested about 290,000 compounds, of which about 3,000 (1%) were called active. Cut-off read from the data, not from the text of the source: active = inhibition mostly above about 36% (no sharp cut-off); inactive = mostly below about 34%. What follows is part of a selection rich in actives, with near analogues and random picks from the rest.

Assay: inhibition of NOD1-driven NF-kB reporter – cell-based, luminescence, uHTS, primary screen (AID 1578);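 note: HEK-293T reporter cells stimulated with the NOD1 agonist gamma-tri-DAP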
Details: NOD1-driven NF-kB luciferase reporter cells, at 4 µM, stronger effect = higher value

SMILES | inhibition
O=C1Cc2cc(S(=O)(=O)N3CCCCC3)ccc2N1 | -22.1% (inactive)
CN(C)c1ccc(/C=C/c2ccc3c4ccccc4ccc3[n+]2-c2ccccc2)cc1 | 71.6% (active)
COc1ccc(C(=O)/C=C/Nc2ccc(S(=O)(=O)Nc3nc(C)cc(C)n3)cc2)cc1OC | -18.8% (inactive)
Cc1cc(SCC(N)=O)nc(SCC(=O)c2ccccc2)n1 | 28.1% (inactive)
Cc1ccc(C(=O)N/C(=C\c2cccc([N+](=O)[O-])c2)C(=O)OCN2C(=O)c3ccccc3C2=O)cc1 | -36.4% (inactive)
CC1Cc2ccccc2N1CC(=O)NC(=O)NCc1ccco1 (configuration not stated) | -5.2% (inactive)
O=C(CN1CCCCCC1)NCc1ccccc1 | -25.9% (inactive)
CCCCNC(=O)CCn1c(=O)c2ccccc2n(CC(=O)N2CC(C)CC(C)C2)c1=O (configuration not stated) | 21.3% (inactive)
CCOC(=O)N1CCc2c(sc(NC(=O)c3ccc(Cl)s3)c2C(N)=O)C1 | 85.3% (active)
O=C(NNC1=C(C(=O)C(F)(F)F)CCC1)c1cccc(O)c1 | -26.1% (inactive)
COc1cccc(/C=N/Nc2ccc(C(=O)O)cc2)c1O | 104% (active)
CSc1ccc(C(=O)C2CCCN(C(=O)c3ccc(C)nc3)C2)cc1 (configuration not stated) | -25.1% (inactive)
Cc1cccc(NC(=O)Cc2c(F)cccc2Cl)n1 | -46.6% (inactive)
CCOCC(=O)Nc1c(C(=O)N2CCN(c3ncccn3)CC2)oc2ccccc12 | -37.9% (inactive)
CCOc1ccc(NC(=O)Nc2cccn(Cc3ccccc3)c2=O)cc1 | 44.3% (active)
COC(=O)c1cn(NC(=O)c2cc([N+](=O)[O-])ccc2F)c(=O)c2ccccc12 | 78% (active)
O=C1/C(=C\c2cccc(O)c2O)SC(=S)N1Cc1ccccc1 | -20.4% (inactive)
CC1/C(=N/O)CC(c2ccco2)NC1c1ccco1 (configuration not stated) | -0.7% (inactive)
Cc1ccc2occ(/C=N/NC(=O)c3ccccc3C)c(=O)c2c1 | 49% (active)
CC(=O)Nc1cccc(NC(=S)Nc2ccc(F)c(Cl)c2)c1 | 3% (inactive)
Cc1ccc(NC2=CC(=O)CC(c3ccc(Cl)cc3)C2)cc1 (configuration not stated) | -10.3% (inactive)
CCC1Oc2ccc(C)cc2N(CC(=O)N(Cc2cccnc2)Cc2ccc(C)o2)C1=O (configuration not stated) | -12.7% (inactive)
COc1ccccc1S(=O)(=O)c1ccccc1[N+](=O)[O-] | -10.5% (inactive)
CN=c1scc(-c2cccs2)n1/N=C/c1ccc(O)c(O)c1O | -24.6% (inactive)

SMILES | inhibition
CCOC(=O)c1c(CCl)nc2ccccc2c1C | -9.2% (inactive)
COCc1nnc(NC(=O)C2CCN(C(=O)c3ccco3)CC2)s1 | -4% (inactive)
O=S1(=O)CCOCCCN1Cc1ccccc1 | -16.6% (inactive)
CN(C)CC(CCCCC(CN(C)C)C(=O)c1ccccc1)C(=O)c1ccccc1 (configuration not stated) | -4.1% (inactive)
CS(=O)(=O)N(CCCC(=O)N1CCCCCC1)c1cccc(Cl)c1 | 0.2% (inactive)
c1ccc(C(c2nnnn2C2CCCC2)N2CCN(c3nc4ccccc4s3)CC2)cc1 (configuration not stated) | 8.2% (inactive)
CC(C)(C)n1nc(-c2ccc(Cl)cc2)c2c(N)ncnc21 | 54.6% (inactive)
CC(NC(=O)C1CCCC1)C1CC2CCC1C2 (configuration not stated) | 96.5% (active)
CCN(CC)S(=O)(=O)c1ccc(S(=O)(=O)N2CCN(C(=O)c3ccco3)CC2)cc1 | -3.5% (inactive)
COc1cccc(C(=O)Nc2ccc(Cl)c(C(F)(F)F)c2)c1 | -30.7% (inactive)
CC(=O)Nc1ccc(OC(=O)c2cc3cc(Br)ccc3oc2=O)cc1 | 7.6% (inactive)
CCN(CC)CCCNC1=C(Cl)C(=O)c2ccccc2C1=O | 98.9% (active)
CN(C)CCCN(Cc1cc2cc3c(cc2[nH]c1=O)OCO3)C(=S)Nc1ccccc1 | -23.7% (inactive)
Cc1ccccc1C(=O)N1CCC(C(N)=O)CC1 | 24.1% (inactive)
CSc1ccccc1-c1n[nH]c(=S)o1 | -15% (inactive)
COC(=O)C1(CC2CC(c3cccc(Br)c3)=NO2)CCN(C(=O)OC(C)(C)C)CC1 (configuration not stated) | 43.4% (active)
Cc1oc(-c2cccc(F)c2)nc1CN1CCCCC1CCn1cccn1 (configuration not stated) | -32% (inactive)
Cc1nc2cc(NC(=O)N3CC4(C)CC3CC(C)(C)C4)ccc2n1C (configuration not stated) | -31.3% (inactive)
CC1COc2ccccc2N1C(=O)c1ccccc1Cl (configuration not stated) | 4.6% (inactive)
O=c1c(/C=N\NS(=O)(=O)c2ccccc2)coc2ccc(Cl)cc12 | 69.9% (active)
CN(C)C(=O)c1cc(C(=O)c2ccc(C(F)(F)F)cc2F)c[nH]1 | 21.8% (inactive)
CCC(C)NC(=O)c1cc(Cl)c(NC(=O)C2=C(C)OCCS2)cc1OC (configuration not stated) | -9.8% (inactive)
Cc1cc2cc(CCNC(=O)c3cccc([N+](=O)[O-])c3)c(=O)[nH]c2cc1C | 3.3% (inactive)
